# The sample as a whole holds a higher share of the strongest signals than the screen did.
# B1: Siglec-9 (Homo sapiens), Q9Y336 (protein)
# chain: MLLLLLPLLWGRERAEGQTSKLLTMQSSVTVQEGLCVHVPCSFSYPSHGWIYPGPVVHGYWFREGANTDQDAPVATNNPARAVWEETRDRFHLLGDPHTKNCTLSIRDARRSDAGRYFFKMEKGSIKWNYKHHRLSVNVTALTHRPNILIPGTLESGCPQNLTCSVPWACEQGTPPMISWIGTSVSPLDPSTTRSSVLTLIPQPQDHGTSLTCQVTFPGASVTTNKTVHLNVSYPPQNLTMTVFQGDGTVSTVLGNGSSLSLPEGQSLRLVCAVDAVDSNPPARLSLSWRGLTLCPSQPSNPGVLELPWVHLRDAAEFTCRAQNPLGSQQVYLNVSLQSKATSGVTQGVVGGAGATALVFLSFCVIFVVVRSCRKKSARPAAGVGDTGIEDANAVRGSASQGPLTEPWAEDSPPDQPPPASARSSVGEGELQYASLSFQMVKPWDSRGQEATDTEYSEIKIHR
# Columns and labels:
# Experiment in all cases: glycan array binding signal (z-score within array); higher = stronger binding
# Settings in all cases: glycan notation: IUPAC condensed, linker removed; mutation: R120K
# [1] = target: Fuc(a1-2)Gal(b1-3)GlcNAc(b1-3)GalNAc
# In short: (§1)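 From the Consortium for Functional Glycomics database, 3228 arrays were curated, keeping only those whose protein sequence was available. Binding is given as a within-array Z-score averaged across arrays sharing a protein sequence and across linkers. Negative Z-scores can be read as non-binding.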
# [2] = target: Fuc(a1-2)Gal(b1-3)[Fuc(a1-4)]GlcNAc(b1-2)Man(a1-3)[Fuc(a1-2)Gal(b1-3)[Fuc(a1-4)]GlcNAc(b1-2)Man(a1-3)]Man(b1-4)GlcNAc(b1-4)GlcNAc
# In short: as §1
# [3] = target: Fuc(a1-2)Gal(b1-4)Fuc(a1-3)]GlcNAc(b1-2)Man(a1-3)[Fuc(a1-2)Gal(b1-4)[Fuc(a1-3)]GlcNAc(b1-2)Man(a1-6)]Man(b1-4)GlcNAc(b1-4)GlcNAc
# In short: as §1
# [4] = target: Fuc(a1-2)Gal(b1-4)GlcNAc(b1-3)Gal(b1-4)GlcNAc(b1-2)Man(a1-3)[Fuc(a1-2)Gal(b1-4)GlcNAc(b1-3)Gal(b1-4)GlcNAc(b1-2)Man(a1-6)]Man(b1-4)GlcNAc(b1-4)GlcNAc
# In short: as §1
# [5] = target: Fuc(a1-2)Gal(b1-4)[Fuc(a1-3)]GlcNAc
# In short: as §1
# [6] = target: Fuc(a1-2)Gal6S(b1-3)GlcNAc6S
# In short: as §1
# [7] = target: Fuc(a1-2)[Gal(a1-3)]Gal(b1-3)GlcNAc(b1-2)Man(a1-3)[Fuc(a1-2)[Gal(a1-3)]Gal(b1-3)GlcNAc(b1-2)Man(a1-6)]Man(b1-4)GlcNAc(b1-4)[Fuc(a1-6)]GlcNAc
# In short: as §1
# [8] = target: Fuc(a1-2)[Gal(a1-3)]Gal(b1-4)GlcNAc(b1-3)[Fuc(a1-2)[Gal(a1-3)]Gal(b1-4)GlcNAc(b1-6)]GalNAc
# In short: as §1
# [9] = target: Fuc(a1-3)GlcNAc
# In short: as §1
# [10] = target: Fuc(a1-3)[Gal(b1-4)]GlcNAc(b1-3)Gal(b1-3)[Fuc(a1-4)]GlcNAc
# In short: as §1
# [11] = target: Fuc(a1-4)GlcNAc
# In short: as §1
# [12] = target: Gal(a1-3)Gal(b1-3)GlcNAc(b1-2)Man
# In short: as §1
# [13] = target: Gal(a1-3)Gal(b1-4)[Fuc(a1-3)]GlcNAc(b1-2)Man(a1-3)[Gal(a1-3)Gal(b1-4)[Fuc(a1-3)]GlcNAc(b1-2)Man(a1-6)]Man(b1-4)GlcNAc(b1-4)GlcNAc
# In short: as §1
# [14] = target: Gal(b1-3)GlcNAc(b1-2)Man(a1-3)[Gal(b1-3)GlcNAc(b1-2)Man(a1-6)]Man(b1-4)GlcNAc(b1-4)[Fuc(a1-6)]GlcNAc
# In short: as §1
# [15] = target: Gal(b1-4)Gal
# In short: as §1
# [16] = target: Gal(b1-4)GlcNAc(b1-3)Gal(b1-3)GalNAc
# In short: as §1
# [17] = target: Gal(b1-4)GlcNAc(b1-3)Gal(b1-4)GlcNAc(b1-2)Man(a1-3)[Gal(b1-4)GlcNAc(b1-3)Gal(b1-4)GlcNAc(b1-2)Man(a1-6)]Man(b1-4)GlcNAc(b1-4)[Fuc(a1-6)]GlcNAc
# In short: as §1
# [18] = target: Gal(b1-4)GlcNAc(b1-3)Gal(b1-4)GlcNAc(b1-3)Gal(b1-4)GlcNAc(b1-3)Gal(b1-4)GlcNAc(b1-2)[Gal(b1-4)GlcNAc(b1-3)Gal(b1-4)GlcNAc(b1-3)Gal(b1-4)GlcNAc(b1-3)Gal(b1-4)GlcNAc(b1-6)]Man(a1-6)[Gal(b1-4)GlcNAc(b1-3)Gal(b1-4)GlcNAc(b1-3)Gal(b1-4)GlcNAc(b1-3)Gal(b1-4)GlcNAc(b1-2)Man(a1-3)]Man(b1-4)GlcNAc(b1-4)[Fuc(a1-6)]GlcNAc
# In short: as §1
# [19] = target: Gal(b1-4)GlcNAc(b1-3)GalNAc
# In short: as §1
# [20] = target: Gal(b1-4)GlcNAc(b1-6)GalNAc
# In short: as §1
# [21] = target: Gal(b1-4)GlcNAc6P
# In short: as §1
# [22] = target: Gal3S(b1-3)GlcNAc
# In short: as §1
# [23] = target: GalNAc3S(b1-4)GlcNAc
# In short: as §1
# [24] = target: GalNAc3S(b1-4)GlcNAc3S
# In short: as §1
# [25] = target: GalNAc3S(b1-4)[Fuc(a1-3)]GlcNAc
# In short: as §1
# [26] = target: GlcNAc(b1-2)Man(a1-3)[GlcNAc(b1-2)Man(a1-6)]Man(b1-4)GlcNAc(b1-4)[Fuc(a1-6)]GlcNAc
# In short: as §1
# [27] = target: GlcNAc(b1-2)[GlcNAc(b1-4)]Man(a1-3)[GlcNAc(b1-4)][GlcNAc(b1-2)Man(a1-6)]Man(b1-4)GlcNAc(b1-4)GlcNAc
# In short: as §1
# [28] = target: GlcNAc(b1-2)[GlcNAc(b1-6)]Man(a1-6)[GlcNAc(b1-2)Man(a1-3)]Man(b1-4)GlcNAc(b1-4)GlcNAc
# In short: as §1
# [29] = target: GlcNAc(b1-3)Gal(b1-4)GlcNAc(b1-2)Man(a1-3)[GlcNAc(b1-3)Gal(b1-4)GlcNAc(b1-2)Man(a1-6)]Man(b1-4)GlcNAc(b1-4)[Fuc(a1-6)]GlcNAc
# In short: as §1
# [30] = target: GlcNAc(b1-3)Gal(b1-4)GlcNAc(b1-2)[GlcNAc(b1-3)Gal(b1-4)GlcNAc(b1-6)]Man(a1-6)[GlcNAc(b1-3)Gal(b1-4)GlcNAc(b1-2)Man(a1-3)]Man(b1-4)GlcNAc(b1-4)GlcNAc
# In short: as §1
binder,measurement,setting,value
B1,glycan array binding signal (z-score),[1],-0.33
same,glycan array binding signal (z-score),[2],2.09
same,glycan array binding signal (z-score),[3],6.8
same,glycan array binding signal (z-score),[4],-0.282
same,glycan array binding signal (z-score),[5],-0.297
same,glycan array binding signal (z-score),[6],2.46
same,glycan array binding signal (z-score),[7],1.14
same,glycan array binding signal (z-score),[8],5.67
same,glycan array binding signal (z-score),[9],-0.568
same,glycan array binding signal (z-score),[10],-0.304
same,glycan array binding signal (z-score),[11],2.96
same,glycan array binding signal (z-score),[12],0.513
same,glycan array binding signal (z-score),[13],3.77
same,glycan array binding signal (z-score),[14],-0.25
same,glycan array binding signal (z-score),[15],1.95
same,glycan array binding signal (z-score),[16],0.236
same,glycan array binding signal (z-score),[17],-0.136
same,glycan array binding signal (z-score),[18],-0.342
same,glycan array binding signal (z-score),[19],-0.357
same,glycan array binding signal (z-score),[20],0.335
same,glycan array binding signal (z-score),[21],0.464
same,glycan array binding signal (z-score),[22],-0.347
same,glycan array binding signal (z-score),[23],-0.59
same,glycan array binding signal (z-score),[24],-0.23
same,glycan array binding signal (z-score),[25],-0.228
same,glycan array binding signal (z-score),[26],-0.036
same,glycan array binding signal (z-score),[27],8.32
same,glycan array binding signal (z-score),[28],-0.232
same,glycan array binding signal (z-score),[29],0.432
same,glycan array binding signal (z-score),[30],-0.559
